Hit rate of the full screen: of about 52,000 compounds, about 4,300 (8.3%) were called active. No stated cut-off is given here; in the data, active means survival mostly below about 52% (no sharp cut-off); inactive means mostly above about 56%. For the sample, actives were picked, then their nearest neighbours and some compounds at random.
Tested on: DeltatarO mutant
Assay: growth inhibition of S. aureus wild type versus tarO mutant, primary screen, teichoic acid synthesis inhibitors, RN4220, OD600 (AID 463173)
Conditions: OD600, 18 h, hits give low values, screened at 18.75 µg/mL (by protocol)

| Compound | survival |
| --- | --- |
| COC(=O)c1cc2sc(C)cc2n1Cc1ccc(Br)cc1F | 89% (inactive) |
| COc1ccc(C(=O)Nc2ccccc2-c2nc3ccccc3s2)c(OC)c1 | 102% (inactive) |
| COc1ccc2nc(NC(=O)c3cc(=O)c4ccccc4o3)sc2c1 | 50% (inactive) |
| Cc1cccc(OCC(=O)Nc2ccc3oc(-c4ccccc4F)nc3c2)c1 | 57% (inactive) |
| O=S(=O)(c1cccc(Cl)c1)n1c(/C=C/c2ccccc2Cl)nc2ccccc21 | 68% (inactive) |
| CCc1ccc(CNC(=O)c2cnc3sc(N4CCCCC4)nn3c2=O)cc1 | 99% (inactive) |
| O=C(CCOc1ccccc1)N(Cc1cccnc1)c1nc2c(F)cc(F)cc2s1 | 97% (inactive) |
| COc1ccc2c(c1)CC(C(=O)Nc1ccc(OC)cc1OC)CO2 (stereo not drawn) | 89% (inactive) |
| Cc1ccc(Cl)cc1NC(=O)C(=O)NCCc1sc(-c2ccc(F)cc2)nc1C | 90% (inactive) |
| COc1cc(C2c3c(-c4ccccc4O)n[nH]c3C(=O)N2CCO)ccc1OCC(C)C (stereo not drawn) | 99% (inactive) |
| CCOC(=O)c1ccc(N2C(=O)c3[nH]nc(-c4ccc(OC)cc4)c3C2c2cccc(O)c2)cc1 (stereo not drawn) | 57% (inactive) |
| CCc1cccc(C)c1NC(=O)C1CCN(S(=O)(=O)c2cc(Br)cc3c2N(C(C)=O)CC3)CC1 | 59% (inactive) |
| COC(=O)c1cc2oc(C)cc2n1Cc1cccc(Cl)c1 | -8% (active) |
| COC(=O)c1ccccc1NC(=O)c1cc(=O)c2ccc(C)c(C)c2o1 | 72% (inactive) |
| CCN(CC)C(=O)C1CCN(Cc2cccc(OC)c2OC)CC1 | 99% (inactive) |
| COc1cccc(C(=O)Nc2cccc(C(=O)OCc3cc(=O)n4nc(C(C)C)sc4n3)c2)c1 | 101% (inactive) |
| COc1ccc(CCNC(=O)CN(c2ccccc2)S(=O)(=O)N(C)C)cc1OC | 62% (inactive) |
| CCCCn1c(SCC(=O)NCCCOC)nc2c(sc3ccccc32)c1=O | 128% (inactive) |
| CC(C)(C)c1ccc(C(=O)Nc2ccccc2C(=O)OCc2cc(=O)n3ccsc3n2)cc1 | 73% (inactive) |
| Cn1c(=O)c2cc(C(=O)NCCCN3CCN(c4cccc(Cl)c4)CC3)sc2c2ccccc21 | 48% (inactive) |
| COc1ccc(OCc2nc3ccccc3n2Cc2ccccc2Cl)cc1 | 39% (active) |
| CCOc1ccc(-c2cc(NC(=O)Nc3ccccc3Cl)c(C(=O)OC)s2)cc1 | 56% (inactive) |
| COC(=O)c1ccc(CSc2nc3c(c(=O)[nH]2)CCC3)cc1 | 85% (inactive) |
| Cc1cc2oc(C(=O)Nc3ccc(S(=O)(=O)N4CCCCCC4)cc3)cc(=O)c2cc1C | 42% (active) |
| Cc1ccc(CNC(=O)CCCn2c(=O)[nH]c3ccc(Br)cc3c2=O)cc1 | 87% (inactive) |
| O=C1CC(c2ccccc2)Sc2nc3ccccc3n21 (stereo not drawn) | 66% (inactive) |

| Compound | survival |
| --- | --- |
| CCc1ccc(-n2c(SCC(=O)NC(C)CC)nc3n[nH]c(C)c3c2=N)cc1 (stereo not drawn) | 122% (inactive) |
| COc1ccc(C(=O)/C=C/c2cn(CC(O)CN3CCCCCC3)c3ccccc23)cc1OC (stereo not drawn) | 80% (inactive) |
| COc1ccc(CNC(=O)CSc2nc3cc4c(cc3cc2C#N)OCCO4)cc1 | 96% (inactive) |
| Nc1nc(OC(C(F)(F)F)C(F)(F)F)nc(OC(C(F)(F)F)C(F)(F)F)n1 | 13% (active) |
| CCCC(=O)Nc1ccc(NC(=O)c2sc3ccccc3c2Cl)cc1 | 109% (inactive) |
| COC(=O)C1=C(c2ccccc2)c2ccccc2S(=O)(=O)N1CC(=O)Nc1ccccc1Cl | 37% (inactive) |
| CCc1ccc(OCC(=O)Nc2cc3oc4ccccc4c3cc2OC)cc1 | 47% (active) |
| COc1cccc(-c2cc(C(F)(F)F)nc(NCc3ccc(F)cc3)n2)c1 | 4% (active) |
| COc1ccc(Cn2ccc3nc(C)c(C(=O)N4CCN(c5ccccc5OC)CC4)cc3c2=O)cc1 | 102% (inactive) |
| Cc1ccc(-c2nc3ccccc3o2)cc1NC(=O)Cc1ccc(Cl)cc1 | 73% (inactive) |
| COC(=O)c1c(C)sc(-c2c(-c3ccc4c(c3)OCCO4)[nH]c3c2c(=O)[nH]c(=O)n3C)c1O | 37% (active) |
| Cc1cc(C)nc(NS(=O)(=O)c2ccc(NC(=O)COc3ccc(C(C)(C)C)cc3)cc2)n1 | 56% (inactive) |
| CS(=O)(=O)N1CCSC1c1ccc(Cl)cc1Cl (stereo not drawn) | 109% (inactive) |
| Cc1ccc([N+](=O)[O-])c(Oc2ncnc3c2oc2ccccc23)c1 | 101% (inactive) |
| CC1(c2ccc(Cl)cc2Cl)OCC(Cn2cncn2)O1 (stereo not drawn) | 83% (inactive) |
| CCOC(=O)Cn1nc(-c2ccccc2)c2cnc3ccc(OCC)cc3c21 | 109% (inactive) |
| O=C1CC(c2nc(-c3cccc(Cl)c3)no2)CN1c1ccc2c(c1)OCCO2 (stereo not drawn) | 144% (inactive) |
| Cc1ccc(-c2noc(CSc3nnc(C)n3-c3ccc(C)cc3)n2)cc1 | 101% (inactive) |
| Cc1cc(C)cc(NC(=O)Cn2nnc(C(=O)NCc3ccccc3Cl)c2N)c1 | 72% (inactive) |
| CCOC(=O)c1ccc(-c2ccc(C=C(C#N)C#N)o2)cc1 | 87% (inactive) |
| Cc1ccc(CNC(=O)CN2CCN(Cc3ccc(F)cc3)C2=O)cc1 | 95% (inactive) |
| CCCCCn1c(NCc2ccccc2OC)nc2ccccc21 | -1% (active) |
| COc1ccc(CCCc2nnc(SCC(=O)Nc3ccc(F)cc3)o2)cc1C | 89% (inactive) |
| COc1cccc(-n2c(=O)c3c(C)c(C)sc3n(CC(=O)NCCc3ccc(OC)c(OC)c3)c2=O)c1 | 94% (inactive) |
| Cc1ccc(N2CC(NC(=O)Cc3cccs3)CC2=O)cc1 (stereo not drawn) | 8% (active) |
| COc1ccc(S(=O)(=O)N(C)C2CCCCC2)cc1 | 85% (inactive) |

| Compound | survival |
| --- | --- |
| O=C1c2[nH]nc(-c3ccccc3O)c2C(c2cccc(O)c2)N1Cc1ccncc1 (stereo not drawn) | 103% (inactive) |
| CCCOc1ccccc1C(=O)Nc1ccc(-c2nc3ccc(C)cc3s2)cc1 | 29% (active) |
| CC(C)(C)C1CCc2c(sc3nc(-c4cc5cc(Cl)ccc5oc4=O)[nH]c(=O)c23)C1 (stereo not drawn) | 83% (inactive) |
| COc1cccc(CNCc2cccn2-c2nnc(N3CCN(c4ccccc4)CC3)s2)c1 | 79% (inactive) |
| COc1cc(OC)c(NC(=O)Cn2cnc3sc(C)c(S(=O)(=O)N4CCN(C)CC4)c3c2=O)cc1Cl | 157% (inactive) |
| COc1cccc(Nc2nc3ccccc3c3nncn23)c1 | 89% (inactive) |
| CC1CCN(C(=O)CSc2nc(-c3ccc(F)cc3)cc(C(F)(F)F)n2)CC1 | 37% (active) |
| O=C(Nc1cnn(C23CC4CC(CC(C4)C2)C3)c1)c1cc(-c2ccccc2)on1 | 101% (inactive) |
| Cc1cccc(S(=O)(=O)c2cn(Cc3ccccc3)c3cc(N4CCCCC4)c(F)cc3c2=O)c1 | 82% (inactive) |
| CCc1cccc(C)c1NC(=O)COCc1cc(-c2ccc3c(c2)OCO3)on1 | 101% (inactive) |
| O=C(NCCc1ccc(Cl)cc1)c1ccc2c(c1)N(Cc1ccccc1)C(=O)CS2 | 25% (active) |
| COC(=O)Cn1nc(C)c2c(C)n(-c3ccccc3)nc2c1=O | 90% (inactive) |
| O=C1CN(C(=O)c2ccc(Cl)cc2Cl)C(c2ccc(F)cc2)c2cc(F)ccc2N1 (stereo not drawn) | 65% (inactive) |
| CCOC(=O)c1c(NC(=O)c2nc(SCC)ncc2Cl)sc(C(C)=O)c1C | 75% (inactive) |
| CCOC(=O)C1CCCN(C(=O)Cn2ncc3c4ccccc4n(C)c3c2=O)C1 (stereo not drawn) | 121% (inactive) |
| CCCCc1ccc(-n2nc3ccc(NC(=O)c4cc5ccccc5o4)cc3n2)cc1 | 72% (inactive) |
| O=C(Nc1c(C(=O)N2CCN(c3ccccc3F)CC2)oc2ccccc12)c1ccccc1F | 75% (inactive) |
| Cc1ccc(CN(Cc2cccn2-c2nnc(N3CCCC3=O)s2)C(=O)Nc2cc(C)cc(C)c2)cc1 | 123% (inactive) |
| CCOc1ccccc1NC(=O)Cn1c(=O)ccc2cc(S(=O)(=O)N3CCC(C)CC3)ccc21 | 55% (inactive) |
| O=C(CSc1ncc2c(n1)-c1cc(Cl)ccc1N(Cc1ccccc1)S2(=O)=O)NCc1ccccc1 | 89% (inactive) |
| Cc1cc(S(=O)(=O)N2CCCC2)ccc1-n1cnnn1 | 113% (inactive) |
| Cc1cccc(-n2ncc3c(N4CCN(CCO)CC4)ncnc32)c1 | 83% (inactive) |
| Cc1ccc(-c2nc(CS(=O)CC(=O)N3CCN(c4ccc(Cl)cc4)CC3)c(C)o2)cc1 (stereo not drawn) | 80% (inactive) |
| CC(=O)NC1CCN(C(=O)Nc2ccccc2)CC1 | 91% (inactive) |
| Cc1nc2c(-c3ccc(F)cc3)c(C)nn2c(C)c1CCC(=O)NCc1ccc(F)cc1 | 78% (inactive) |
| CC(C)OCCCn1c(SCC(=O)c2ccccc2)nc2c(sc3ccccc32)c1=O | 88% (inactive) |

| Compound | survival |
| --- | --- |
| Cc1nc2nc(NC(=O)C(C)C)[nH]n2c(=O)c1Cc1ccccc1 | 98% (inactive) |
| O=C(NCc1cccc(Cl)c1)C1CCCN(c2ncnc3onc(-c4ccc(F)cc4)c23)C1 (stereo not drawn) | 90% (inactive) |
| COc1cccc(CNC(=O)C2CCC(CNS(=O)(=O)c3ccc(Br)s3)CC2)c1 (stereo not drawn) | 71% (inactive) |
| COC(=O)c1ccc2c(=O)n(CCCCCC(=O)NCCc3ccc(Cl)cc3)c(=O)[nH]c2c1 | 52% (active) |
| Cc1cc(Br)ccc1NC(=O)C(Cc1ccccc1)NS(=O)(=O)c1ccc(Br)s1 (stereo not drawn) | 114% (inactive) |
| COC(=O)c1ccc(NC(=O)CC2C(=O)N(c3ccc(Cl)cc3)C(=O)N2Cc2ccco2)cc1 (stereo not drawn) | 37% (active) |
| O=C1c2[nH]nc(-c3ccc(Br)cc3)c2C(c2cccc(O)c2)N1c1ccc(Cl)cc1 (stereo not drawn) | -10% (active) |
| CCOc1ccc(NC(=O)Cn2cc(S(=O)(=O)N3CCN(c4ccccc4F)CC3)c3ccccc3c2=O)cc1 | 89% (inactive) |
| Cc1ccc(Cn2cnc3nc4c(cc3c2=O)CC(C)CC4)cc1 (stereo not drawn) | 20% (active) |
| Cc1ccc(C(=O)c2oc3ccccc3c2NC(=O)c2cc(-c3ccc(Cl)cc3)on2)cc1 | 87% (inactive) |
| COc1ccc(C(=O)n2cnnc2N)cc1 | 103% (inactive) |
| Cc1ccc(C)c(N2C(=O)N(Cc3cccc(C(F)(F)F)c3)c3ccccc3S2(=O)=O)c1 | 88% (inactive) |
| CN1CCN(C2(CNC(=O)c3ccc([N+](=O)[O-])cc3)CCCCC2)CC1 | 102% (inactive) |
| CCOc1ccc(-c2nnc(SCC(=O)Oc3ccccc3)o2)cc1 | 71% (inactive) |
| CCOc1ccc(-c2cc3c(=O)n(CC(=O)NCc4ccccc4)ccn3n2)cc1 | 83% (inactive) |
| Cc1ccc2c(c1)C(c1ccc(F)cc1)N(C(=O)c1ccc(S(=O)(=O)N3CCCCC3)cc1)CC(=O)N2 (stereo not drawn) | 178% (inactive) |
| Cc1ccccc1C(=O)NCc1nc(-c2ccc(Cl)cc2)no1 | 47% (active) |
| CCOc1cccc(C2c3c(-c4cc(C)ccc4O)n[nH]c3C(=O)N2Cc2ccco2)c1 (stereo not drawn) | 8% (active) |
| COc1ccccc1-c1nc(S(=O)(=O)c2ccc(Cl)cc2)c(N2CCCCCC2)o1 | 60% (inactive) |
| Cc1onc(-c2c(F)cccc2Cl)c1C(=O)Nc1ccc(OC(C)C)cc1 | 62% (inactive) |
| COc1cc(OC)c(NS(=O)(=O)c2c(C(=O)N3CCC(C)CC3)c(C)n(C)c2C)cc1Cl | 17% (active) |
| COc1cc(C2c3c(oc4ccccc4c3=O)C(=O)N2c2nnc(C(C)C)s2)cc(OC)c1OC (stereo not drawn) | 63% (inactive) |
| CC(C)c1ccc(OCC(=O)Nc2c(Cl)ccc3nsnc23)cc1 | 41% (active) |
| O=C(NCc1ccc(F)cc1)c1c(O)nc2ccccn2c1=O | 44% (active) |
| CC(C)c1ccc(NC(=O)c2cc(S(=O)(=O)NC3CCCCC3)ccc2F)cc1 | 102% (inactive) |

Reference: PubChem BioAssay AID463173 (ICCB-Longwood Screening Facility, Harvard Medical School, 2010)
